According to PubChem BioAssay AID463173 (ICCB-Longwood Screening Facility, Harvard Medical School, 2010):
Among all 52,000 compounds or so, about 4,300 (8.3%) were called active. The sample as a whole holds a higher share of actives than the screen did. Unmarked numbers belong to inactive results. Cut-off read from the data, not from the text of the source: active = survival mostly below about 52% (no sharp cut-off); inactive = mostly above about 56%.

Tested on: DeltatarO mutant
Assay: growth inhibition of S. aureus wild type versus tarO mutant, primary screen, teichoic acid synthesis inhibitors, RN4220, OD600 (AID 463173)
Conditions: OD600, 18 h, stronger effect = lower value, screened at 18.75 µg/mL (by protocol)

Row | Structure (SMILES) | survival
1 | COc1cccc(N2C(=O)CSC23C(=O)N(Cc2ccccc2)c2ccccc23)c1 (stereo not given) | 80%
2 | CCOc1ccccc1N(CC)C(=O)c1cc2ccc3cccnc3c2[nH]1 | 102%
3 | COc1cc(/C=C/c2nc(C#N)c(NCCc3ccccc3)o2)cc(OC)c1OC | 49%
4 | CC(C)(C)OC(=O)N1CCC(c2c(C(=O)NC3CCN(Cc4ccccc4)CC3)cnn2-c2cccc(F)c2)CC1 | 92%
5 | COc1cccc(-c2nnc(SCC(=O)N3c4ccccc4Sc4ccccc43)o2)c1 | 35% (active)
6 | Cc1nn(Cc2noc(C(=O)NCc3cccc(F)c3)n2)c(C)c1Br | 71%
7 | Cc1ccccc1CNC(=O)C1CCN(S(=O)(=O)Cc2ccccc2)CC1 | 75%
8 | COc1cccc(-n2cc(C(=O)NCc3ccc(C)cc3)c3ccccc3c2=O)c1 | 81%
9 | CCC(=O)Nc1ccc(C(=O)Nc2c[nH]c(=O)[nH]c2=O)cc1 | 85%
10 | CCOc1ccccc1NC(=O)Cn1nc2c3cc(F)ccc3n(Cc3cccc(C)c3)cc-2c1=O | 72%
11 | CC1CCc2nc3ncn(Cc4ccccc4F)c(=O)c3cc2C1 (stereo not given) | 66%
12 | Cc1nc(N2CCCCC2)c(C#N)c2c1COC(C)(C)C2 | 81%
13 | Cc1ccc(-n2c(=O)c3ccc(C(=O)NCc4ccccc4Cl)cc3n(CC(=O)Nc3ccc(C)cc3C)c2=O)cc1 | 79%
14 | CC(=O)Nc1ccc2nc(SCCOc3ccccc3Cl)sc2c1 | 3% (active)
15 | COc1c(C)cc(NS(=O)(=O)c2ccc3c(c2)OCCO3)cc1C | 72%
16 | CCC(=O)Oc1c(Sc2ccc(Cl)cc2)c(C)nn1-c1ccccc1 | 13% (active)
17 | O=C(Nc1c(C(=O)Nc2ccc(F)cc2)oc2ccccc12)c1ccccc1F | 40% (active)
18 | CN(Cc1ccccc1)S(=O)(=O)c1cc(Br)cc2c1N(C(=O)C1CC1)CC2 | 34% (active)
19 | CCS(=O)(=O)c1ccccc1C(=O)N1CCN(c2nc3ccccc3s2)CC1 | 55%
20 | CCC(Oc1ccccc1F)C(=O)Nc1c(C(=O)c2ccccc2)oc2ccccc12 (stereo not given) | 53%
21 | Cc1nc2nc(NC(=O)c3ccc(F)cc3)[nH]n2c(=O)c1Cc1ccccc1 | 101%
22 | Cc1cccc(NC(=O)Nc2cccs2)c1C | 93%
23 | Cc1cccc(OCc2nnc(SCC(=O)N3c4ccccc4CCc4ccccc43)o2)c1 | 99%

Row | Structure (SMILES) | survival
24 | CN(Cc1ccccc1)Cn1[nH]c(=O)ccc1=O | 110%
25 | CCOc1ccc(CNC(=O)c2ccc3c(c2)c(C)c(C)n3Cc2ccc(Cl)cc2)cc1 | 67%
26 | CCC(=O)C1=C(c2cccc([N+](=O)[O-])c2)N(C(=O)CC)n2c(nnc2C2CCCCC2)S1 | 91%
27 | CSc1ccc(C2c3c(-c4ccccc4O)n[nH]c3C(=O)N2Cc2ccncc2)cc1 (stereo not given) | 70%
28 | COc1ccc(NC(=O)C(C)n2nc(-c3ccc(C)c(C)c3)ccc2=O)cc1OC (stereo not given) | 69%
29 | O=C(Nc1nc(-c2ccc(Br)cc2)ns1)c1ccc(F)cc1 | 52%
30 | COc1ccc(CNC(=O)c2cc3cc(C)ccc3n2C)cc1 | 74%
31 | COc1ccc(NCc2nnc3n2CCCCC3)c(OC)c1 | 100%
32 | COc1ccc(C2c3c(-c4c(C)cc(C)cc4O)n[nH]c3C(=O)N2Cc2ccco2)cc1 (stereo not given) | 0% (active)
33 | CCOC(=O)c1c(N)sc2c(OC)c(Br)ccc12 | 1% (active)
34 | CC(=O)N1CCc2cc(Br)cc(S(=O)(=O)CCC(=O)N3CCN(c4ccc(F)cc4)CC3)c21 | 67%
35 | CCC(=O)N1CCc2cc(S(=O)(=O)CCC(=O)Nc3ccc(OC(F)(F)F)cc3)ccc21 | 83%
36 | NS(=O)(=O)c1ccc(Nc2nc3nonc3nc2Nc2ccc(S(N)(=O)=O)cc2)cc1 | 122%
37 | Cc1cc(C)cc(Nc2ncnc3onc(-c4ccc(F)cc4)c23)c1 | 84%
38 | Cc1ccccc1-c1ncnn1-c1sc2c(c1C#N)CCCCC2 | 72%
39 | O=C(Cn1cccc1C(=O)c1ccccc1)NCc1ccc(Cl)cc1 | 98%
40 | COc1ccc(Cc2nnc(SCC(N)=O)o2)cc1 | 76%
41 | COC(=O)c1ccccc1NC(=O)CSc1nc(=O)cc(N)n1-c1ccccc1 | 38% (active)
42 | COC(=O)Cc1c(C)nc2nc(-c3ccc(C)cc3)[nH]n2c1=O | 92%
43 | CC(C)COc1ccc(C(=O)N(Cc2ccc(N(C)C)cc2)Cc2ccco2)cc1 | 71%
44 | CCCCCc1c(O)c2ccccc2[nH]c1=O | 103%
45 | COc1ccc(CNC(=O)c2ccc3nc(CCc4ccccc4)oc3c2)c(OC)c1 | 135%
46 | COc1ccccc1N1CCN(C(=O)c2cn(C)c3ccc(S(=O)(=O)N4CCOCC4)cc3c2=O)CC1 | 84%

Row | Structure (SMILES) | survival
47 | CC(=O)Nc1cc(-c2nc3cc(Cl)ccc3o2)ccc1C | 51%
48 | Cc1ccc(CNC(=O)c2ccc(CSCc3c(F)cccc3Cl)o2)cc1 | 90%
49 | Cc1cccc(N2CCN(C(=O)C3CCN(C(=O)c4cc5sccc5n4C)CC3)CC2)c1C | 53%
50 | CCOC(=O)CNS(=O)(=O)c1cc(-c2nnc(Nc3cccc(O)c3)c3ccccc23)ccc1C | 39% (active)
51 | Cc1ccc(CNCc2cccn2-c2nnc(N3CCCC3)s2)cc1 | 86%
52 | N#Cc1cnc(SCCc2ccccc2)nc1N | 81%
53 | Cc1ccc(-c2nc(CS(=O)(=O)CC(=O)NCc3ccccc3Cl)c(C)o2)cc1 | 56%
54 | CCn1c(SCC(=O)Nc2ccccc2C(=O)OC)nc2ccsc2c1=O | 94%
55 | COc1ccc(S(=O)(=O)Nc2ccc3c(c2)N(C(C)=O)CCC3)cc1F | 85%
56 | Cc1ccc(NC(=O)N2CCc3c(sc4c3CCCC4)C2c2ccccc2)cc1F (stereo not given) | 102%
57 | COc1ccc(Cl)cc1NC(=O)CSc1nc(-c2cccs2)cc(C(F)(F)F)n1 | 35% (active)
58 | Cc1ccc(S(=O)(=O)N2CCCc3cc(NC(=O)c4c(F)cccc4F)ccc32)cc1 | 73%
59 | COc1ccc(C(=O)Nc2nnc(C(C)C)s2)cc1OC | 55%
60 | COc1ccccc1C(=O)Nc1nnc(S(=O)(=O)N2CCCCC2)s1 | 69%
61 | COc1ccc(OC)c2sc(N3CCN(C(=O)c4ccco4)CC3)nc12 | 87%
62 | Cc1ccc(-c2noc(CNS(=O)(=O)c3ccc(F)cc3)n2)cc1 | 81%
63 | CCc1ccc(CNC(=O)c2ccc(NC(=O)N3CC(C)Sc4ccccc43)cc2)cc1 (stereo not given) | 64%
64 | COc1ccc(-c2nc3ccccc3o2)cc1NC(=O)Cc1ccc(Cl)cc1 | 54%
65 | CCc1ccccc1NC(=O)Cn1nnc(C(=O)NCc2ccccc2Cl)c1N | 20% (active)
66 | Cn1c(=O)c2c(nc(NCCc3ccccc3)n2Cc2cccc(Br)c2)n(C)c1=O | 50%
67 | COCCCNC(=O)c1ccc(-n2c(-c3ccccc3)cc3c2CCCCC3)cc1 | 39% (active)
68 | Cc1ccc(CNc2ncnc3c2cnn3-c2ccc(C)cc2C)cc1 | 77%
69 | CCc1nn2c(=O)cc(COC(=O)CNC(=O)c3ccccc3)nc2s1 | 123%

Row | Structure (SMILES) | survival
70 | CCCCOc1ccc(C(C)NC(=O)c2cccc(Nc3nc4ccccc4n4nnnc34)c2)cc1 (stereo not given) | 67%
71 | Cc1nn(-c2nc3ccccc3[nH]2)c(N)c1-c1ccccc1 | 2% (active)
72 | Cn1c(=O)c2c(nc(SCC(=O)Nc3ccccc3F)n2Cc2ccc(Cl)cc2)n(C)c1=O | 80%
73 | O=C(NC1C2CCCC1CN(C1CC1)C2)c1ccc(Cl)cc1 (stereo not given) | 84%
74 | CCCn1cnc2cc(NCc3ccc(OC)cc3OC)ccc21 | 64%
75 | COc1ccc(C(=O)NCc2cn3ccc(C)cc3n2)cc1 | 96%
76 | COc1ccc(CCNC(=O)c2ccc(Cn3c(=O)c4ccccc4n(Cc4ccccc4Cl)c3=O)cc2)cc1OC | 80%
77 | Cc1ccccc1CCNC(=O)c1ccc2c(c1)nc1n2CCC(C)C1 (stereo not given) | 83%
78 | COc1ccc(C(=O)c2cn(Cc3ccc(F)cc3)c3c(F)cc(F)cc3c2=O)cc1 | 103%
79 | O=C(Nc1ccccc1)N(Cc1cccc(Cl)c1)c1ccccn1 | 37% (active)
80 | O=C1CSC(=S)N1C1CCS(=O)(=O)C1 (stereo not given) | 97%
81 | CCCOc1ccc(C2c3c(-c4c(C)cc(C)cc4O)n[nH]c3C(=O)N2CCO)cc1 (stereo not given) | 73%
82 | Cc1ccc(Cn2ccnc2SCC(=O)Nc2nnc(C)s2)cc1 | 55%
83 | CCOC(=O)c1ccc(NC(=O)c2c(NCc3cccs3)sc3c2CCCCC3)cc1 | 104%
84 | O=C(Cn1c(=O)c2ccccc2n(CC(=O)Nc2ccc(F)cc2F)c1=O)NCCc1ccccc1 | 81%
85 | CC(=O)Nc1ccc(S(=O)(=O)NC2(C(F)(F)F)C(=O)Nc3c2c(=O)[nH]c(=O)n3-c2cccc(Cl)c2)cc1 (stereo not given) | 84%
86 | CC1CCN(C(=O)CSc2nc(-c3ccc(F)cc3)cc(C(F)(F)F)n2)CC1 | 37% (active)
87 | CCOC(=O)c1cc2c(=O)n3ccccc3nc2n(CCOC)c1=NC(=O)c1cc2ccccc2o1 | 58%
88 | COc1ccc(-c2noc(CSc3nnc(-c4ccncc4)n3-c3ccc(C)cc3)n2)cc1OC | 67%
89 | COc1ccc(Nc2cc(C(=O)NCCCN(C)C3CCCCC3)c3ccccc3n2)cc1 | 97%
90 | Cc1ccc2nc3c(c(Nc4ccc(C)c(C)c4)c2c1)CCC3 | 38% (active)
